This is part of a sample that, as a whole, favours compounds with a hit. Of some 83,000 tested, about 20% had one in any assay.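 Note: values are percent growth. 100 is the growth of untreated cells, values between 100 and 0 indicate rising inhibition; between -100 and 0 indicates cell death.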 Activity calls are given as the source filed them. The calls were made as follows: active = growth percent below 10; inactive = the rest.
Experiments:
Assay in all cases: NCI-60 one-dose screen, 48 h (100 = growth as untreated, 0 = no growth, -100 = all killed)
Settings in all cases: 10 µM unless noted
NCI-H226 lung = test system: NCI-H226 lung
NCI-H322M lung = test system: NCI-H322M lung
HOP-62 NSCLC = test system: HOP-62 NSCLC
NCI-H460 lung = test system: NCI-H460 lung
HOP-92 NSCLC = test system: HOP-92 NSCLC
NCI-H522 lung = test system: NCI-H522 lung
A549/ATCC NSCLC = test system: A549/ATCC NSCLC
786-0 renal = test system: 786-0 renal
COLO 205 colon = test system: COLO 205 colon
DU-145 prostate = test system: DU-145 prostate
MALME-3M melanoma = test system: MALME-3M melanoma
MDA-MB-231 breast = test system: MDA-MB-231 breast
RXF 393 renal = test system: RXF 393 renal
SF-268 CNS = test system: SF-268 CNS
SF-295 CNS = test system: SF-295 CNS
SF-539 CNS = test system: SF-539 CNS
UACC-257 melanoma = test system: UACC-257 melanoma
M14 melanoma = test system: M14 melanoma
HCT-15 colon = test system: HCT-15 colon
K-562 leukemia = test system: K-562 leukemia

Measured: growth

Cc1ccc2ccc3ccc(C)nc3c2n1.Cc1ccc2ccc3ccc(C)nc3c2n1.Oc1c(Cl)cc(Cl)c2ccc(CN3CCCCC3)nc12.[Ru]
active: NCI-H226 lung -69% | NCI-H322M lung -83.4% | HOP-62 NSCLC -57.2% | NCI-H460 lung -15.2% | HOP-92 NSCLC -86.5% | NCI-H522 lung -68.8% | A549/ATCC NSCLC -42.7% | 786-0 renal -87.7% | COLO 205 colon -74.2% | DU-145 prostate -93.3% | MALME-3M melanoma -85.1% | MDA-MB-231 breast -84% | RXF 393 renal -84.1% | SF-268 CNS -54.8% | SF-295 CNS -84.2% | SF-539 CNS -88.2% | UACC-257 melanoma -69.4% | M14 melanoma -94.1% | HCT-15 colon -81.3%

N#Cc1nc(-c2ccccc2)oc1S(=O)(=O)N1CCCCC1
inactive: NCI-H226 lung 105% | NCI-H322M lung 104% | HOP-62 NSCLC 110% | NCI-H460 lung 110% | HOP-92 NSCLC 55.7% | A549/ATCC NSCLC 98.7% | 786-0 renal 24.7% | COLO 205 colon 44.1% | DU-145 prostate 41.6% | MDA-MB-231 breast 20.6% | SF-268 CNS 110% | SF-295 CNS 107% | SF-539 CNS 77.3% | UACC-257 melanoma 94.1%
active: NCI-H522 lung -62% | MALME-3M melanoma -68.8% | RXF 393 renal -71.8% | M14 melanoma -15.2% | HCT-15 colon -35.3%

C=C1CC[C@H]2[C@@](C)(CCC3OC(c4ccc(OCc5cn(C6CC(OC(C)=O)C(OC(C)=O)C(COC(C)=O)O6)nn5)cc4)OC[C@]32C)[C@@H]1/C=C/C1=CCOC1=O (stereo not given in full)
inactive: NCI-H226 lung 74.5% | NCI-H322M lung 100% | HOP-62 NSCLC 85.5% | NCI-H460 lung 85.8% | HOP-92 NSCLC 65.6% | NCI-H522 lung 82.2% | A549/ATCC NSCLC 82.8% | 786-0 renal 95.1% | DU-145 prostate 90% | K-562 leukemia 38.8% | MALME-3M melanoma 58% | MDA-MB-231 breast 77.9% | RXF 393 renal 103% | SF-268 CNS 90.3% | SF-295 CNS 61% | SF-539 CNS 84.8% | UACC-257 melanoma 61.6% | M14 melanoma 93.9% | HCT-15 colon 77.2%

COc1cc(OC)c(S(=O)(=O)NNC(=O)c2ccncc2)cc1C(=O)/C=C/c1ccc(C)cc1
inactive: NCI-H226 lung 89.5% | NCI-H322M lung 62.3% | HOP-62 NSCLC 103% | NCI-H460 lung 63.4% | HOP-92 NSCLC 42.1% | NCI-H522 lung 84.9% | A549/ATCC NSCLC 93.4% | 786-0 renal 57.1% | COLO 205 colon 99% | DU-145 prostate 83.1% | K-562 leukemia 27.3% | MALME-3M melanoma 95.5% | MDA-MB-231 breast 67.4% | RXF 393 renal 82.9% | SF-268 CNS 60.9% | SF-295 CNS 107% | SF-539 CNS 65.3% | UACC-257 melanoma 99.6% | M14 melanoma 56.4% | HCT-15 colon 85.3%

CC(=O)Oc1ccccc1C(=O)Nc1ccc(C(=O)/C=C/c2cccs2)cc1
inactive: NCI-H226 lung 116% | NCI-H322M lung 106% | HOP-62 NSCLC 101% | NCI-H460 lung 116% | HOP-92 NSCLC 108% | NCI-H522 lung 102% | A549/ATCC NSCLC 104% | 786-0 renal 88.7% | COLO 205 colon 126% | DU-145 prostate 113% | K-562 leukemia 101% | MALME-3M melanoma 104% | MDA-MB-231 breast 113% | RXF 393 renal 126% | SF-268 CNS 107% | SF-295 CNS 99.1% | SF-539 CNS 107% | UACC-257 melanoma 113% | M14 melanoma 107% | HCT-15 colon 96.7%

CCOC(=O)c1c(Nc2ccccc2)nn2c(-c3ccco3)c(C#N)cnc12
inactive: NCI-H226 lung 76.9% | NCI-H322M lung 96.8% | HOP-62 NSCLC 95.6% | NCI-H460 lung 93.1% | HOP-92 NSCLC 68% | NCI-H522 lung 82.6% | A549/ATCC NSCLC 95.2% | 786-0 renal 67.2% | COLO 205 colon 98.6% | DU-145 prostate 87.9% | MALME-3M melanoma 94.9% | MDA-MB-231 breast 80% | RXF 393 renal 82.1% | SF-268 CNS 80.5% | SF-295 CNS 76.7% | SF-539 CNS 42% | UACC-257 melanoma 112% | M14 melanoma 107% | HCT-15 colon 91.5%

c1ccc(CNc2ncnc3ccc(-c4cnc5[nH]ncc5c4)cc23)cc1
inactive: NCI-H226 lung 55.7% | NCI-H322M lung 59.3% | HOP-62 NSCLC 60.7% | NCI-H460 lung 65.7% | HOP-92 NSCLC 57.9% | NCI-H522 lung 60.9% | A549/ATCC NSCLC 37.5% | 786-0 renal 61.8% | COLO 205 colon 94% | DU-145 prostate 49.6% | MALME-3M melanoma 103% | MDA-MB-231 breast 63.7% | RXF 393 renal 33.8% | SF-268 CNS 58.2% | SF-295 CNS 74.1% | SF-539 CNS 69.9% | UACC-257 melanoma 95.4% | M14 melanoma 94.8% | HCT-15 colon 77%

COc1ccc(C(=O)c2cc(C(=O)/C=C/c3c(Cl)cccc3Cl)c3cc(C)ccn23)cc1
inactive: NCI-H226 lung 103% | NCI-H322M lung 98.3% | HOP-62 NSCLC 98.5% | NCI-H460 lung 100% | HOP-92 NSCLC 97.3% | NCI-H522 lung 91.5% | A549/ATCC NSCLC 99.6% | 786-0 renal 100% | COLO 205 colon 108% | DU-145 prostate 106% | K-562 leukemia 94.2% | MALME-3M melanoma 97.1% | MDA-MB-231 breast 96.9% | RXF 393 renal 108% | SF-268 CNS 98% | SF-295 CNS 101% | SF-539 CNS 94.6% | UACC-257 melanoma 102% | M14 melanoma 99.5% | HCT-15 colon 99.9%

Cc1ccc(CNS(=O)(=O)/N=C2\NC(=O)NC2=C(Cl)Cl)cc1
active: HOP-92 NSCLC -1.1% | SF-295 CNS 4.1% | SF-539 CNS 1.74%
inactive: NCI-H226 lung 79.1% | NCI-H322M lung 99.9% | HOP-62 NSCLC 46.2% | NCI-H460 lung 75.3% | NCI-H522 lung 36.8% | A549/ATCC NSCLC 99.2% | 786-0 renal 36.6% | COLO 205 colon 113% | DU-145 prostate 32.6% | K-562 leukemia 27.7% | MALME-3M melanoma 94.7% | MDA-MB-231 breast 40.3% | RXF 393 renal 96.9% | SF-268 CNS 61.8% | UACC-257 melanoma 60.2% | M14 melanoma 87.2% | HCT-15 colon 95.3%

COc1ccc(/C=N/Nc2ccnc3cc(Cl)ccc23)cc1Cl
active: NCI-H322M lung -64.1% | HOP-62 NSCLC -42.9% | NCI-H460 lung -79% | HOP-92 NSCLC -57.6% | NCI-H522 lung -73.7% | A549/ATCC NSCLC -41.6% | 786-0 renal -94.9% | COLO 205 colon -82.7% | DU-145 prostate -57% | K-562 leukemia -52.8% | MALME-3M melanoma -78.5% | MDA-MB-231 breast -71.3% | RXF 393 renal -58% | SF-268 CNS -64.7% | SF-295 CNS -53.1% | SF-539 CNS -90.4% | UACC-257 melanoma -84.4% | M14 melanoma -84.5% | HCT-15 colon -20.4%
inactive: NCI-H226 lung 69%

CC(C)(C)Nc1nc2c(OCCc3ccccc3)cccn2c1-c1ccc(Cl)cc1
inactive: NCI-H226 lung 12.4% | NCI-H322M lung 24.6% | HOP-62 NSCLC 32.4% | NCI-H460 lung 16% | A549/ATCC NSCLC 16% | 786-0 renal 26.9% | DU-145 prostate 48.2% | MDA-MB-231 breast 17.4% | SF-268 CNS 45.5% | SF-539 CNS 21.7% | UACC-257 melanoma 16.7% | M14 melanoma 26.8%
active: HOP-92 NSCLC -24.9% | NCI-H522 lung 3.18% | COLO 205 colon -3.99% | K-562 leukemia 5.28% | MALME-3M melanoma 1.51% | RXF 393 renal -15.3% | SF-295 CNS 3.7% | HCT-15 colon 3.86%

COc1ccc(COc2ccc(/C=C3/C(=O)Nc4cc(Cl)ccc43)cc2)cc1
inactive: NCI-H226 lung 89.4% | NCI-H322M lung 87.7% | HOP-62 NSCLC 95.4% | NCI-H460 lung 98.2% | HOP-92 NSCLC 93.1% | NCI-H522 lung 92% | A549/ATCC NSCLC 98.7% | 786-0 renal 110% | COLO 205 colon 101% | DU-145 prostate 98.2% | K-562 leukemia 113% | MALME-3M melanoma 86.6% | MDA-MB-231 breast 91.2% | RXF 393 renal 105% | SF-268 CNS 99.5% | SF-295 CNS 101% | SF-539 CNS 85.8% | UACC-257 melanoma 106% | M14 melanoma 97.7% | HCT-15 colon 104%

Cn1c(SCC(=O)c2cccs2)nc2ccccc2c1=O
inactive: NCI-H226 lung 91.9% | NCI-H322M lung 102% | HOP-62 NSCLC 85.9% | NCI-H460 lung 98.7% | HOP-92 NSCLC 87.3% | NCI-H522 lung 87.8% | A549/ATCC NSCLC 99.6% | 786-0 renal 98.6% | COLO 205 colon 111% | DU-145 prostate 105% | K-562 leukemia 78.5% | MALME-3M melanoma 102% | MDA-MB-231 breast 88.2% | RXF 393 renal 107% | SF-268 CNS 92.7% | SF-295 CNS 107% | SF-539 CNS 94.6% | UACC-257 melanoma 93.4% | M14 melanoma 97.8% | HCT-15 colon 91.1%

N[C@@H](Cc1cn(-c2ccnc3ccccc23)nn1)C(=O)O
inactive: NCI-H226 lung 109% | NCI-H322M lung 102% | HOP-62 NSCLC 95.1% | NCI-H460 lung 112% | HOP-92 NSCLC 101% | NCI-H522 lung 101% | A549/ATCC NSCLC 101% | 786-0 renal 104% | COLO 205 colon 112% | DU-145 prostate 110% | K-562 leukemia 107% | MALME-3M melanoma 95.5% | MDA-MB-231 breast 97.5% | RXF 393 renal 121% | SF-268 CNS 103% | SF-295 CNS 104% | SF-539 CNS 93% | UACC-257 melanoma 106% | M14 melanoma 108% | HCT-15 colon 114%

COc1cc(/C=C/C(=O)c2ccccc2)ccc1Oc1nc(NCCO)nc(N2CCOCC2)n1
inactive: NCI-H226 lung 107% | NCI-H322M lung 99.3% | HOP-62 NSCLC 90.1% | NCI-H460 lung 110% | HOP-92 NSCLC 90.9% | NCI-H522 lung 99.3% | A549/ATCC NSCLC 98.8% | 786-0 renal 105% | COLO 205 colon 116% | DU-145 prostate 104% | K-562 leukemia 22.9% | MALME-3M melanoma 93.7% | MDA-MB-231 breast 97.1% | RXF 393 renal 105% | SF-268 CNS 103% | SF-295 CNS 99.7% | SF-539 CNS 94.2% | UACC-257 melanoma 95.4% | M14 melanoma 99.3% | HCT-15 colon 90.9%

— PubChem BioAssay (NCI)
